Most compounds without a hit are left out; they make up all but 3.2% or so of the library.
PrPC surface inh – reduces human prion protein on the cell surface | actives 0.43% (n = 370,000) | P04156 | inhibition, % at 13.8 µM | cell surface PrPC, TR-FRET read-out | AID 720596; in the data active = inhibition above about 24%
TcdB inh – inhibitors of Clostridioides difficile toxin B glycohydrolase; inhibition, % at 9.99 µM; P18177; AID 652162; TcdB glycohydrolase enzymatic assay, plate reader; actives 0.24% (n = 350,000)
Mtb FBA inh – inhibits M. tuberculosis FBA enzyme | P9WQA3 | purified M. tuberculosis FBA, fluorescence read-out | inhibition, % at 1 µM | actives 2.3% (n = 360,000); in the data active = inhibition above about 27%
GDH-TPI counter-1 – inhibits GDH-TPI coupling enzymes, artifact for Mtb FBA screen; GDH-TPI coupled enzyme counterscreen, NADH absorbance; inhibition, % at 4.8 µM; actives 1.2% (n = 360,000); AID 588335; in the data active = inhibition above about 30%
Yp Topo-I inh – Y. pestis Topo-I inhibition via cleavage products; Y. pestis Topo-I cleavage product accumulation, plate reader; actives 0.064% (n = 360,000); activity, % at 10 µM; in the data active = activity above about 50%, passing the limit was not always enough
Mtb FBA confirm – Mtb FBA inhibition, confirmed; purified M. tuberculosis FBA, fluorescence read-out; actives 78% (n = 5,600); shares compounds with Mtb FBA inh; inhibition, % at 1 µM; in the data active = inhibition above about 27%
GDH-TPI counter-2 – counter-screen for M. tuberculosis FBA inhibitors: GDH-TPI coupled enzyme inhibition; shares compounds with Mtb FBA inh; inhibition, % at 1 µM; AID 652141; GDH-TPI coupled enzyme counterscreen, fluorescence; actives 81% (n = 5,600)
Numbers stand for hits. Cut-off read from the data, not from the text of the source, unless noted: active = inhibition above about 10%; inactive = the rest.

For Cc1ccc(-n2c(=O)c3c(c4cc(C)ccc4n3C)n(CC(=O)NCC3CCCO3)c2=O)cc1 (configuration not stated) the results were PrPC surface inh inactive, TcdB inh inactive, Mtb FBA inh 63, GDH-TPI counter-1 inactive, Yp Topo-I inh inactive, Mtb FBA confirm 54 and GDH-TPI counter-2 50.
Screening Cn1cncc1C#Cc1ccc2cc(CCO)oc(=O)c2c1 returned PrPC surface inh inactive, TcdB inh inactive, Mtb FBA inh 34, GDH-TPI counter-1 inactive, Yp Topo-I inh inactive, Mtb FBA confirm active and GDH-TPI counter-2 active.
For CCOc1ccccc1Nc1ncnc2ccc(Br)cc12 the results were PrPC surface inh inactive, TcdB inh inactive, Mtb FBA inh inactive, GDH-TPI counter-1 inactive and Yp Topo-I inh inactive.
For O=C(Nc1cc(-c2ccccc2)[nH]n1)c1ccccc1F the results were PrPC surface inh inactive, TcdB inh inactive, Mtb FBA inh inactive, GDH-TPI counter-1 inactive and Yp Topo-I inh inactive.
For CC1CN(C(=O)c2cc(-c3ccc(Cl)s3)nc3ccccc23)CC(C)O1 (configuration not stated) the results were PrPC surface inh inactive, TcdB inh inactive, Mtb FBA inh 64.8, GDH-TPI counter-1 inactive, Yp Topo-I inh inactive, Mtb FBA confirm 75.7 and GDH-TPI counter-2 60.0.
For CC(=O)Nc1ccc(-c2cn3cc(C)ccc3n2)cc1 the results were PrPC surface inh inactive, Mtb FBA inh 74, GDH-TPI counter-1 inactive, Yp Topo-I inh inactive, Mtb FBA confirm active and GDH-TPI counter-2 145.
`COc1ccc(-c2nc3ccccc3s2)cc1NC(C)=O` gave PrPC surface inh inactive, TcdB inh inactive, Mtb FBA inh 73, GDH-TPI counter-1 39, Yp Topo-I inh inactive, Mtb FBA confirm 138 and GDH-TPI counter-2 118.
For Cc1ccc(CNc2nc3ccccc3n2C)o1 the results were PrPC surface inh inactive, TcdB inh inactive, Mtb FBA inh inactive, GDH-TPI counter-1 inactive and Yp Topo-I inh inactive.
Screening Nn1c(=O)[nH]c2c([nH]c3ccccc32)c1=O returned PrPC surface inh inactive, TcdB inh inactive, Mtb FBA inh 27, GDH-TPI counter-1 inactive, Yp Topo-I inh inactive, Mtb FBA confirm 107 and GDH-TPI counter-2 86.
For CC(C)(C)c1ccc(C(=O)NNC(=S)NC(=O)c2cccnc2)cc1 the results were PrPC surface inh inactive, TcdB inh inactive, Mtb FBA inh inactive, GDH-TPI counter-1 inactive and Yp Topo-I inh inactive.
`COc1ccc(-c2cc(C(=O)O)c3sc(N4CCCCC4)nc3n2)cc1OC` gave PrPC surface inh inactive, Mtb FBA inh 94, GDH-TPI counter-1 inactive, Yp Topo-I inh inactive, Mtb FBA confirm 109 and GDH-TPI counter-2 67.
For C[C@@H]1CN([C@H](C)CO)C(=O)Cc2cc(NC(=O)Nc3ccc(C(F)(F)F)cc3)ccc2O[C@@H]1CN(C)C(=O)Nc1ccc2c(c1)OCO2 the results were TcdB inh inactive.
Screening CCCc1cc(=O)oc2cc(C)cc(OCC(=O)Nc3ccc(CN4CCOCC4)cc3)c12 returned PrPC surface inh inactive, TcdB inh inactive, Mtb FBA inh 43, GDH-TPI counter-1 inactive, Yp Topo-I inh inactive, Mtb FBA confirm inactive and GDH-TPI counter-2 inactive.
Screening CCCNC(=O)C[C@H]1CC[C@@H]2[C@@H](COc3ccc(NC(=O)c4cccc(C(F)(F)F)c4)cc3C(=O)N2C)O1 returned TcdB inh inactive.
CN1CCN(c2c(F)cc3c(=O)c(C(=O)O)cn4c3c2SCC4)CC1 was read as PrPC surface inh inactive, Mtb FBA inh 28, GDH-TPI counter-1 inactive, Yp Topo-I inh inactive, Mtb FBA confirm active and GDH-TPI counter-2 active.
CNC(=O)C1(C)Cc2c(-c3ccc4c(c3)OCO4)ccnc2O1 (configuration not stated) was read as PrPC surface inh inactive, TcdB inh inactive, Mtb FBA inh 49, GDH-TPI counter-1 inactive, Yp Topo-I inh inactive, Mtb FBA confirm active and GDH-TPI counter-2 active.
c1ccc2c(-c3cnc4cccnn34)cncc2c1 was read as PrPC surface inh inactive, TcdB inh inactive, Mtb FBA inh 40, GDH-TPI counter-1 inactive, Yp Topo-I inh inactive, Mtb FBA confirm 188 and GDH-TPI counter-2 106.
COc1cc(/C=N/NC(=O)c2ccc(Cn3cc([N+](=O)[O-])cn3)o2)cc(Br)c1O was read as PrPC surface inh inactive, TcdB inh inactive, Mtb FBA inh inactive, GDH-TPI counter-1 inactive and Yp Topo-I inh inactive.
Screening COc1ccc(Cl)cc1S(=O)(=O)Nc1ccncc1 returned PrPC surface inh inactive, TcdB inh inactive, Mtb FBA inh inactive, GDH-TPI counter-1 inactive and Yp Topo-I inh inactive.
